The source of these data is PubChem BioAssay.

The structures appear in SMILES notation. Values without a mark were called inactive. For some of these results: Entries with a potency or affinity are not part of this list. Active and inactive are the calls of the source. Unless noted, how the calls were made is not given here.

The nature of assay [1]: antimalarial activity against Dd2 strain (AID 2302;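 active means growth inhibition above 50% at the single 2 µM test dose, taken to imply half-maximal potency below 2 µM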;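 further: 0% = DMSO untreated growth and 100% = chloroquine plus artemisinin killed control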). To be noted: P. falciparum Dd2 in RBCs, LDH growth readout, 72 h; at 2 µM; active compounds read high.
Assay [2] is described as follows: HepG2 cytotoxicity, primary screen, cytotoxicity control for P. falciparum antimalarial project, cell-based, ATP luminescence (AID 2303;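 active means inhibition above 50%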;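 further: 0% = DMSO wells and 100% = digitonin-killed cells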). To be noted: HepG2 viability, 24-48 h, at 10 µM, active compounds read high.
In assay [3] the target is L-lactate dehydrogenase (Plasmodium falciparum (isolate CDC / Honduras)) (UniProt Q27743). Briefly: PfLDH activity inhibition – cell lysate, 3D7 strain, counter-screen for P. falciparum growth inhibition project (AID 2304).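 Further: 0% = vehicle and 100% = reference inhibitor.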 To be noted: P. falciparum 3D7 crude extract, LDH APAD/NBT absorbance; at 2 µM; active compounds read high.
Assay [4] in a line: inhibition of 3D7 malaria parasite growth – strain 3D7 (AID 2306).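 Further: 0% = DMSO wells and 100% = chloroquine plus artemisinin control wells.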 To be noted: P. falciparum 3D7 erythrocytic growth, LDH absorbance, 72 h; at 2 µM; active compounds read high.
Assay [5] addresses Calcium-dependent protein kinase 1 (Plasmodium falciparum (isolate 3D7)) (UniProt P62344). Put plainly: PfCDPK1 kinase inhibitors, biochemical, TCAMS library (AID 1159585; cut-off not given, nearly all actives have IC50 up to about 0.98 µM;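 further: inhibitors leave more ATP so luminescence rises with inhibition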). To be noted: recombinant PfCDPK1, Kinase-Glo ATP depletion luminescence.
Assay [6] concerns the target Plasmodium falciparum protein kinase 6 (PK6, PF3D7_1337100) (UniProt Q8IDW1). Put plainly: PfPK6 kinase inhibitors, biochemical, TCAMS library (AID 1159586). To be noted: recombinant PfPK6, Kinase-Glo ATP depletion luminescence.
Assay [7] has as its target Protein kinase 7 (PK7), Plasmodium falciparum 3D7 (PF3D7_0213400) (UniProt Q7YTF7). Put plainly: inhibition of Plasmodium PK7 catalytic activity – biochemical, TCAMS antimalarial set, Kinase-Glo luminescence (AID 1159587). To be noted: recombinant PfPK7, Kinase-Glo ATP depletion luminescence.
Assay [8] has as its target Calcium-dependent protein kinase 4 (Plasmodium falciparum (isolate 3D7)) (UniProt Q8IBS5). Briefly: PfCDPK4 kinase inhibitors, biochemical, TCAMS library (AID 1159588; cut-off not given, nearly all actives have IC50 up to about 0.91 µM). To be noted: recombinant PfCDPK4, Kinase-Glo ATP depletion luminescence.

Sequence of Calcium-dependent protein kinase 1 (Plasmodium falciparum (isolate 3D7)) (P62344 whole entry, looked up): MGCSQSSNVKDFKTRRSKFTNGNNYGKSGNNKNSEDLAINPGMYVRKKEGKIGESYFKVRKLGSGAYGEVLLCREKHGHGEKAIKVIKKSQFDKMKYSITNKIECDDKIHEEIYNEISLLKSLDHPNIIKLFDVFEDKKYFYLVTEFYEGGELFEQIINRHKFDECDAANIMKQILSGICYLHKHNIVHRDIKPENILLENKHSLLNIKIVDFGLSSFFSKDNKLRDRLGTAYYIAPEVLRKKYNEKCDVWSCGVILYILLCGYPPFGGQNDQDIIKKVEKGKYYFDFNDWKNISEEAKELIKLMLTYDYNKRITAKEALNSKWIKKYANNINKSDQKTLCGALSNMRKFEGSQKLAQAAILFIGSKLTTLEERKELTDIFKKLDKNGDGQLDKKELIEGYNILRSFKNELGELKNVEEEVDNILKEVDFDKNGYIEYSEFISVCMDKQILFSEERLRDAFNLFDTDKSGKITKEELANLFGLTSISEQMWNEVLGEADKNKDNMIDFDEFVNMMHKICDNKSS
Sequence of Plasmodium falciparum protein kinase 6 (PK6, PF3D7_1337100) (Q8IDW1 1-305): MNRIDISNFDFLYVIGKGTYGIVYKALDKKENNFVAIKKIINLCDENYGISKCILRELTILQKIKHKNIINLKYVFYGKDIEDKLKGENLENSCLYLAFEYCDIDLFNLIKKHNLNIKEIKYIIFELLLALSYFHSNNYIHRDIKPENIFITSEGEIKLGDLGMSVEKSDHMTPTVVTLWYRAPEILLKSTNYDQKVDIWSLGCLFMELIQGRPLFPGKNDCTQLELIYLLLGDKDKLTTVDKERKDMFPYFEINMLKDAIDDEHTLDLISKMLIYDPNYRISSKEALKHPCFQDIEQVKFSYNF
Sequence of L-lactate dehydrogenase (Plasmodium falciparum (isolate CDC / Honduras)) (Q27743 whole entry, looked up): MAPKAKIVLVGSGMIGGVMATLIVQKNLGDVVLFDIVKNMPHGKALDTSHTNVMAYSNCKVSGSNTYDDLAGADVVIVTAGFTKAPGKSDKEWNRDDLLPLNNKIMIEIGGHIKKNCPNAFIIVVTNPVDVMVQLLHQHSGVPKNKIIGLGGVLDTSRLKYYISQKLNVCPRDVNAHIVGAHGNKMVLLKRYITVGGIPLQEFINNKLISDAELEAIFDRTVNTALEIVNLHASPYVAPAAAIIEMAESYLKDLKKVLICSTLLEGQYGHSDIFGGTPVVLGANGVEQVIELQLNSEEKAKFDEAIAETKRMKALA
Sequence of Protein kinase 7 (PK7), Plasmodium falciparum 3D7 (PF3D7_0213400) (Q7YTF7 1-343): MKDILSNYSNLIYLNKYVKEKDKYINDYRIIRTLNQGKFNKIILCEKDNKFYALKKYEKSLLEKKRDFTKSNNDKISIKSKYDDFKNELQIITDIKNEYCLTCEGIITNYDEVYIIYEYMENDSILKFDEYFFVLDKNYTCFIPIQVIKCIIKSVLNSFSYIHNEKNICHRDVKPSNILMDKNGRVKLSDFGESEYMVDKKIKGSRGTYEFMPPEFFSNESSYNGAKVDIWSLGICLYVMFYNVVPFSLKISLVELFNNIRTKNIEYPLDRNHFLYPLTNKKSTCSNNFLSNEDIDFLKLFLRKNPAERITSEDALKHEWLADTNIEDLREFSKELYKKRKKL
Sequence of Calcium-dependent protein kinase 4 (Plasmodium falciparum (isolate 3D7)) (Q8IBS5 whole entry, looked up): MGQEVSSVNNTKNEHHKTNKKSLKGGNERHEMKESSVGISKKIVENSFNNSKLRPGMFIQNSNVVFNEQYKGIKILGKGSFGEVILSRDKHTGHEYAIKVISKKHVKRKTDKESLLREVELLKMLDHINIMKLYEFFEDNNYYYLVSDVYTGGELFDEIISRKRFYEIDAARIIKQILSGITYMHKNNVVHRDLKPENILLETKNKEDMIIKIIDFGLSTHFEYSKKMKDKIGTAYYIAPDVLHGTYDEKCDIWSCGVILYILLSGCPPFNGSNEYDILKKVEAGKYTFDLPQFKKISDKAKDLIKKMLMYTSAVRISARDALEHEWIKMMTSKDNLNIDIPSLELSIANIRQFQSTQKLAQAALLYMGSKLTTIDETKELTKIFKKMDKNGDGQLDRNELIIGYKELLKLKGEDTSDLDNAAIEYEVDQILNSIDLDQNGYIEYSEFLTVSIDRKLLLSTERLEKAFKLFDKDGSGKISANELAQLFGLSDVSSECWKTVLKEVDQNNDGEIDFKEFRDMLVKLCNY

`COc1ccc2nccc(N(C)CC3(O)CCC(NCc4ccc5c(n4)NC(=O)CS5)CC3)c2n1` (stereo not given): the values for the growth inhibition in assay [1] and in assay [4] were 23% and 98% (active), respectively. Moreover, the figures for the inhibition in assay [2] and in assay [3] were 1% and -1%, respectively. Moreover, the outcome in assay [5], in assay [6], in assay [7] and in assay [8] was inactive.
Turning to `CCCNCc1ccc(-c2ccc(CN(CCOC)C(=O)c3cccc(C#N)c3)cc2)nc1`, the growth inhibition in assay [1] is 14%; in assay [4] it was 84% (active). Besides, the inhibition in assay [2] and in assay [3] was -2% each time. Further, the result in assay [5], in assay [6], in assay [7] and in assay [8] was inactive.
Turning to `CS(=O)(=O)CCOCc1ccc(-c2ccc3ncnc(Nc4ccc(OCc5cccc(F)c5)c(Cl)c4)c3c2)o1`, the growth inhibition in assay [1] is 43%; in assay [4], 96% (active). Also, the inhibition in assay [2] was 1%; in assay [3] it was 5%. For the same compound, the outcome in assay [5], in assay [6], in assay [7] and in assay [8] was inactive.
Turning to `CCNc1cc(C)nc(Nc2ccc(NC(=O)Cc3ccc(OC)cc3)cc2)n1`, the results for the growth inhibition in assay [1] and in assay [4] were 47% and 101% (active), respectively. In addition, the inhibition in assay [2] was 30%; in assay [3], -1%. The result in assay [5], in assay [6], in assay [7] and in assay [8] was inactive.
Take `NC(=O)C1CCN(Cc2cccc(-c3ccc(-c4nc5ccc(C(F)(F)F)cc5[nH]4)cc3)c2)CC1`: the figures for the growth inhibition in assay [1] and in assay [4] were 94% (active) and 100% (active), respectively. Also, the inhibition was 7% in assay [2] and 8% in assay [3]. The result in assay [5], in assay [6], in assay [7] and in assay [8] was inactive.
Take `COc1ccc2nccc([C@@H](O)CN3CCC(NCc4cc5ccc(Cl)cc5[nH]4)CC3)c2c1`: the growth inhibition in assay [1] is 61% (active); in assay [4] it was 99% (active). Further, the inhibition in assay [2] was 30%; in assay [3] it was 4%. Moreover, the outcome in assay [5], in assay [6], in assay [7] and in assay [8] was inactive.
`O=C(/C=C/c1ccc(Cl)c(Cl)c1)N1CCC(CN2CCC(c3c[nH]c4cnccc34)CC2)CC1`: the growth inhibition is 100% (active) in assay [1] and 102% (active) in assay [4]. Also, the inhibition in assay [2] is 39%; in assay [3], 7%. For the same compound, the outcome in assay [5], in assay [6], in assay [7] and in assay [8] was inactive.
With `CC(C)c1sc(N2CCN(C)CC2)nc1C(=O)NCCc1ccc(Br)cc1`, the growth inhibition in assay [1] was 60% (active); in assay [4] it was 89% (active). The inhibition in assay [2] and in assay [3] was -1% each time. Moreover, the result in assay [5], in assay [6], in assay [7] and in assay [8] was inactive.
As to `CN(C)c1cccc(-c2cnc3ccc(NCc4cccc(Cl)c4)nn23)c1`, the growth inhibition was 98% (active) in assay [1] and 99% (active) in assay [4]. Also, the results for the inhibition in assay [2] and in assay [3] were 11% and -3%, respectively. In addition, the result in assay [5], in assay [6], in assay [7] and in assay [8] was inactive.
Regarding `Cc1c(CNCCCNc2cc(=O)c3ccccc3[nH]2)sc(/C=N/O)c1Br`, the growth inhibition in assay [1] is -2%; in assay [4], 82% (active). In addition, the inhibition in assay [2] is 0%; in assay [3] it was 6%. Besides, the outcome in assay [5], in assay [6], in assay [7] and in assay [8] was inactive.
Turning to `COc1ccc(CCNCCCCCCNCCc2ccc(Cl)c3ccccc23)cc1OC`, the growth inhibition is 28% in assay [1] and 100% (active) in assay [4]. Also, the inhibition is 100% (active) in assay [2] and 6% in assay [3]. Moreover, the outcome in assay [5], in assay [6], in assay [7] and in assay [8] was inactive.
For `Cc1cccc2[nH]c(-c3ccc(-c4cccc(NC(=O)Nc5ccccc5)c4)cc3)nc12`, the figures for the growth inhibition in assay [1] and in assay [4] were 14% and 101% (active), respectively. Moreover, the inhibition in assay [2] is 18%; in assay [3], 9%. The outcome in assay [5], in assay [6], in assay [7] and in assay [8] was inactive.
`COc1ccc2nccc(NN=Cc3cccnc3)c2c1`: the growth inhibition in assay [1] was 84% (active); in assay [4], 100% (active). Besides, the figures for the inhibition in assay [2] and in assay [3] were -1% and -6%, respectively. Also, the result in assay [5], in assay [6], in assay [7] and in assay [8] was inactive.
In the case of `Cc1sc(CNCCCNc2cc(=O)c3ccccc3[nH]2)c(I)c1C`, the growth inhibition in assay [1] is 48%; in assay [4] it was 94% (active). In addition, the inhibition in assay [2] was -10%; in assay [3] it was -4%. The outcome in assay [5], in assay [6], in assay [7] and in assay [8] was inactive.
`CC(=O)Nc1ccc(CN2CCN(C(c3ccc(F)cc3)c3ccc(F)cc3)CC2)cc1`: the growth inhibition in assay [1] was 79% (active); in assay [4] it was 93% (active). Further, the results for the inhibition in assay [2] and in assay [3] were 4% and 0%, respectively. For the same compound, the outcome in assay [5], in assay [6], in assay [7] and in assay [8] was inactive.
For the compound `CCOc1ccc(Br)cc1/C=C/C(=O)Nc1ccc(C2CCN(C)CC2)cc1`, the growth inhibition in assay [1] was 71% (active); in assay [4], 100% (active). The inhibition in assay [2] was 30%; in assay [3] it was -2%. Also, the outcome in assay [5], in assay [6], in assay [7] and in assay [8] was inactive.
With `Cc1c(CCc2cccc(F)c2F)[nH]c2ccccc2c1=O`, the growth inhibition in assay [1] is 90% (active); in assay [4] it was 91% (active). For the same compound, the inhibition was 41% in assay [2] and 2% in assay [3]. Also, the outcome in assay [5], in assay [6], in assay [7] and in assay [8] was inactive.
Turning to `COc1cc(CCNc2nc(NCc3ccccc3-c3ccccc3)nc(N3CCC(N)CC3)n2)ccc1O`, the values for the growth inhibition in assay [1] and in assay [4] were 70% (active) and 100% (active), respectively. For the same compound, the inhibition in assay [2] was 25%; in assay [3] it was -4%. Moreover, the result in assay [5], in assay [6], in assay [7] and in assay [8] was inactive.
In the case of `O[C@H](c1cc(C(F)(F)F)nc2c(C(F)(F)F)cccc12)[C@@H]1CCCCN1`, the growth inhibition in assay [1] and in assay [4] was 99% (active) throughout. For the same compound, the figures for the inhibition in assay [2] and in assay [3] were 29% and 7%, respectively. In addition, the outcome in assay [5], in assay [6], in assay [7] and in assay [8] was inactive.
As for `Cc1nc(-c2nc(NCc3ccncc3)ncc2-c2ccsc2)sc1C`, the growth inhibition in assay [1] is 83% (active); in assay [4], 91% (active). Also, the inhibition was 8% in assay [2] and 2% in assay [3]. The outcome in assay [5], in assay [6], in assay [7] and in assay [8] was inactive.
